Source: PubChem
Htt clearance: clearance of mutant huntingtin inclusions, primary screen, imaging, HeLa Exon1htt(103Q)mCFP, confocal imaging; aggregate imaging; zero = plate's median compound well; inhibition, % at 1.5 µM; 47,000 tested, 0.42% active;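 active means inhibition of aggregate fluorescence above about 70%, also judged a hit by eye on the cell image, limit read from the data, passing the limit was not always enough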;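 further: cells exposed to compound for three days before fixation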
D1 mod: D1 CRE-luciferase signal change, two-sided – cell-based, HEK293 D1, dopamine EC30, D1 allosteric modulator project, primary screen | B-score at 10 µM | dopamine EC30 potentiation; actives deviate in either direction | AID 641, 2007 | 58,000 tested, 5.9% active | D(1A) dopamine receptor (Homo sapiens), P21728;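 active means luminescence count or its row- and column-corrected plate score outside the 99.7% band of the plate's sample wells, on either side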
M1 agonist: M1 muscarinic receptor agonists, primary screen, CHO-M1 cells, Fluo-4 calcium, agonist mode; B-score at 10 µM; 64,000 tested, 3% active; Fluo-4 calcium fluorescence; hits give high values;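 active means fluorescence rise, raw or as B-score row- and column-corrected plate score, outside the 99.7% band of its plate's samples, either direction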
M1 antag: antagonists of rat M1 muscarinic receptor | Muscarinic acetylcholine receptor M1 (Rattus norvegicus), P08482 | CHO-M1 cells, Fluo-4 calcium, ACh EC80 antagonist mode; hits give low values | B-score at 10 µM | 64,000 tested, 3.4% active | AID 628, 2007;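 active means calcium fluorescence response, raw or row-and-column corrected B-score, differing from the plate sample mean either way at a set confidence level, mostly lower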
Target sequence (P08482 whole entry, looked up): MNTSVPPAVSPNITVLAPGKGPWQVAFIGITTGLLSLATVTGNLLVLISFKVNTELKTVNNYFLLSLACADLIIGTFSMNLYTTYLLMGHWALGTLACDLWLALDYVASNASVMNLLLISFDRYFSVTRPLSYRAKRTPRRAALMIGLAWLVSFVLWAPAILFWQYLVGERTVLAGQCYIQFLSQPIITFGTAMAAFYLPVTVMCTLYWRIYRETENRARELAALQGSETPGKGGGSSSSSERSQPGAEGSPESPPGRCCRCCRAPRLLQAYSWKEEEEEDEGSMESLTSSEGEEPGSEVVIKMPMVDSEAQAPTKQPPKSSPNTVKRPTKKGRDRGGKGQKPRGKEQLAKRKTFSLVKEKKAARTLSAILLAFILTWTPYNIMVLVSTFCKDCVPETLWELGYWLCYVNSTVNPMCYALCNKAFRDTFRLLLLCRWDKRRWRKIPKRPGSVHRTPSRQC
D1 mod confirm: D1 receptor positive allosteric modulators, retest, confirmation, cell-based, HEK293 D1, CRE-luciferase, duplicate | shares compounds with D1 mod | dopamine EC30 potentiation; hits give high values | luminescence at 10 µM | 2,200 tested, 88% active;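 active means luminescence in either of two replicates above the same-plate mean plus 3 SD of the low-dose dopamine control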
D1 no dopamine: D1 receptor agonism without dopamine, confirmation, mechanism study for D1 allosteric modulator project, cell-based, HEK293 D1, CRE-luciferase, secondary assay 1; shares compounds with D1 mod; luminescence at 10 µM; luminescence, no dopamine; hits give high values; 1,900 tested, 0.8% active; in the data active means luminescence above about 3900
Isoprot counter: isoproterenol response counter-screen activity for D1 modulators; HEK293 D1 CRE-luciferase, isoproterenol EC30 counter-screen; hits give high values; shares compounds with D1 mod; luminescence at 10 µM; 2,200 tested, 63% active;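 active means luminescence in either replicate above plate mean of wells with a partly effective reference agonist dose plus 3 SD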;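 further: isoproterenol raises cAMP through native beta-adrenoceptor Gs so signal bypasses D1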
Hits are given with their value; . = inactive; ? = inconclusive; / = no result shown. An excerpt weighted towards active compounds, which were near 9.1% of everything screened.

SMILES | Htt clearance | D1 mod | M1 agonist | M1 antag | D1 mod confirm | D1 no dopamine | Isoprot counter
O=S(=O)(c1cccc(-c2nc3n(n2)Cc2ccccc2-3)c1)N1CCCC1 | / | 4.9 | . | . | 7316 | . | 3824
Cn1c(/N=C/c2cccs2)nc2ccccc21 | / | . | . | . | / | / | /
CC(C)Cn1c(-c2cccs2)nc2nc3ccccc3nc21 | / | 4.7 | . | . | 10104 | . | .
O=C(N1CCOCC1)N1CCN(S(=O)(=O)N2CCOCC2)CC1 | ? | . | . | . | / | / | /
O=C1c2ccccc2C(Nc2ccc(F)c(Cl)c2)N1Cc1ccco1 (configuration not stated) | . | . | . | . | / | / | /
Cc1ccccc1OCC(O)Cn1c(NCCN(C)C)nc2c1c(=O)n(C)c(=O)n2C (configuration not stated) | . | 8.2 | . | . | . | . | .
C=CCOn1c(=O)c(-c2ccc(OC)cc2)[n+]([O-])c2ccccc21 | . | / | . | . | / | / | /
COc1ccc(C2CC(c3ccc(Cl)cc3Cl)Nc3nc(N)nn32)cc1 (configuration not stated) | . | 3.1 | . | . | 6116 | . | .
N#CCCCCn1c(-c2cncs2)nc2ccccc21 | . | 4.7 | . | . | 17344 | . | 3252
COc1cc(N2CN=c3s/c(=C\c4ccccn4)c(=O)n3C2)cc(OC)c1OC | / | . | . | . | / | / | /
CC(C)(C)C1CCc2onc(C(=O)N3CCOCC3)c2C1 (configuration not stated) | / | 6 | . | . | 10148 | . | 3152
O=S(=O)(c1ccc(Oc2ccccc2)cc1)N1CCOCC1 | / | . | . | . | / | / | /
CC12CC(NC(=O)N1CCc1ccccc1)c1cc(Cl)ccc1O2 (configuration not stated) | . | . | . | . | / | / | /
CCOC(=O)C1CCCN(Cc2c(F)cccc2Cl)C1 (configuration not stated) | / | . | . | . | / | / | /
O=C(COC(=O)c1cccc(NC(=O)c2ccco2)c1)c1ccc(Br)cc1 | . | . | . | . | / | / | /
O=C(Nc1ccccc1C(F)(F)F)N1CCN(c2ccc3nncn3n2)CC1 | / | / | . | . | / | / | /
CCOC(=O)c1cnn(CCOC(=O)Cc2cccs2)c1NC(=O)Cc1cccs1 | . | / | . | . | / | / | /
CCOC(=O)c1cc2c(=O)n3ccccc3nc2n(CCOC)c1=NC(=O)C(C)(C)C | . | . | / | / | / | / | /
COc1ccc(N2Cc3cccc(C(=O)NC(C)CCc4ccco4)c3C2=O)cc1 (configuration not stated) | . | 3.4 | . | . | 11280 | . | 4192
CCn1ncc(C2=NOC(C(=O)Nc3ccc4c(c3)OCO4)C2)c1C (configuration not stated) | / | 4.6 | . | . | 7668 | . | .
CCOC(=O)CSc1nnc(-c2nnc(SCC(=O)OCC)n2CC)n1CC | / | / | . | . | / | / | /
CCSc1nc(N)c2c3c(sc2n1)CN(C)CC3 | / | / | . | . | / | / | /
Brc1ccc2oc3c(N4CCOCC4)ncnc3c2c1 | / | 5.1 | . | . | 8996 | . | 3652
CCCn1c(=O)c2ccccc2n2c(SCc3nc4ccccc4s3)nnc12 | / | 6.7 | . | . | 7964 | . | .
Cn1nnc(NC(=O)c2ccco2)n1 | . | . | . | . | / | / | /
SMILES | Htt clearance | D1 mod | M1 agonist | M1 antag | D1 mod confirm | D1 no dopamine | Isoprot counter
COc1ccc(-c2ccc(=O)n(Cc3cc(=O)n4ccccc4n3)n2)cc1 | / | 26 | . | . | 20696 | . | 4180
CCOc1cc(-c2noc(-c3cccnc3)n2)ccc1OC | . | 19 | . | . | 21224 | / | 3220
COc1cccc(C2c3c(oc4ccc(F)cc4c3=O)C(=O)N2CCCN2CCOCC2)c1 (configuration not stated) | / | 3.8 | . | . | . | . | .
CCN(CC(=O)Nc1ccc2c(c1)OCCO2)C(=O)c1cccc(S(=O)(=O)N2CCOCC2)c1 | / | 3 | . | . | . | / | .
Cc1ccc(CNc2nc3ccccc3n3nnnc23)cc1 | / | 3.4 | . | . | 15516 | . | .
O=C(CN1C(=O)CSc2ccccc21)NC1CCCC1 | / | . | . | . | / | / | /
CCOc1ccc(C2C(C#N)=C(N)SC(N)=C2C#N)cc1OC | / | 6.1 | 64 | . | 10912 | . | .
Cc1ccc(C)c(N2CCN(C(=O)c3cc(S(=O)(=O)N4CCOCC4)ccc3F)CC2)c1 | / | . | . | . | / | / | /
CC(C)c1ccc(N(C(=O)C(F)(F)F)C(C(=O)NC2CCCCC2)c2ccncc2)cc1 (configuration not stated) | . | / | / | / | / | / | /
COc1ccc(C(=O)Nc2ccc(F)cc2F)cc1OC | . | / | / | / | / | / | /
Cc1cc2c(cc(C(=O)OCC(=O)NCc3cccs3)n2C(C)C)o1 | ? | 11 | . | . | 7700 | . | 4620
Brc1ccc(-c2nn3c(-c4ccco4)nnc3s2)o1 | . | 4.1 | . | . | 10612 | . | 3108
NC(=O)c1c(NC(=O)CSc2nnc(-c3ccco3)n2-c2ccccc2)sc2c1CCC2 | / | 4.8 | . | . | 10124 | . | .
Cc1ccc(C(=O)N2CCN(c3ccc(Cl)cc3)CC2)cc1 | / | . | . | . | / | / | /
c1ccc2c(c1)nc(Nc1ccc3c(c1)OCO3)c1nnnn12 | / | 8.6 | . | . | 10812 | . | 3840
O=C(c1ccc(Cl)cc1)N1CCN(c2nc(N3CCCCC3)nc(N3CCCCC3)n2)CC1 | / | . | . | . | / | / | /
Cc1ccc(Oc2ccccc2)c(NC=O)c1 | / | 4.9 | . | . | 12104 | . | .
Cc1cc2c(c(=O)n1Cc1ccccn1)C(c1ccc3c(c1)OCO3)C(C#N)=C(N)O2 (configuration not stated) | / | . | . | . | / | / | /
Cc1ccc(-n2c(C)cc(C(=O)OCC(=O)N(C)C3CCS(=O)(=O)C3)c2C)cc1 (configuration not stated) | / | . | . | . | / | / | /
CC(=O)Nc1nc(C)nc(C)c1C(C)=O | . | / | . | . | / | / | /
CCc1cc(=O)oc2cc3oc(C)c(C)c3cc12 | / | 4.5 | . | . | . | . | .
Cc1ccc(S(=O)(=O)N2CCSC2c2ccco2)cc1 (configuration not stated) | / | . | . | . | / | / | /
COc1ccc(C(=O)NC2=C(C#N)CCC2)cc1OC | / | 13 | . | . | 12668 | / | 2924
Cc1ccc(Nc2nc(-c3sc(NC(=O)c4ccco4)nc3C)cs2)cc1 | . | / | / | / | / | / | /
Cc1cccc(NC(=O)Nc2cccc(C#N)c2)n1 | / | . | . | . | / | / | /
CCOC(=O)C1=C(C)N=C2SC(C)C(=O)N2C1c1ccc(OCC)c(OCC)c1 (configuration not stated) | / | . | . | . | / | / | /
COc1ccc(OCC(=O)N2CCN(C(=O)c3cccc(F)c3)CC2)cc1 | . | / | / | / | / | / | /
COC(=O)c1ccc(CSc2ncnc3c2nnn3-c2ccc(F)cc2)o1 | / | . | . | . | / | / | /
CCc1nnc(NC(=O)CSc2nc3cccnc3n2C2CCCCC2)s1 | . | 6.2 | . | . | 8624 | . | 3328
O=C1N=C(c2ccccc2)C(c2ccccc2)N1 (configuration not stated) | . | 8.8 | . | . | 22264 | 20356 | 3332
